The source of these data is PubChem BioAssay.

Test [1] is described as follows: reducers of endogenous Her2 protein level, primary screen, SKBR3 breast tumor cells, AlphaScreen, ATP viability (AID 461;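 active = Her2 level under about 52% in both replicate screens, with viability over 70% of control, limit read from the data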;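 for Her2 level: lower value means less Her2 protein in the cells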;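 for viability: percent of carrier control wells set as 100% viability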). To be noted: 18-24 h, measured here: SKBR3 viability, ATP luminescence, at 10 µM. A general note: Bead proximity is the source of the signal in Alpha formats.
Test [2] concerns the target Receptor tyrosine-protein kinase erbB-2 (Homo sapiens) (UniProt P04626). The description is as above. Conditions: 18-24 h, at 10 µM, stronger effect = lower value.
Test [3] in a line: SK-BR-3 cell growth inhibitors, pilot screen, 24 h, human (AID 572;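 active = viability at or below 10% of carrier control in both of two separate runs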;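 note: compound exposure lasted between 18 and 24 h rather than exactly 24 h; 100% = carrier-treated control wells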). To be noted: SK-BR-3 viability, CellTiter-Glo luminescence, at 10 µM, stronger effect = lower value. (In general: ATP-based viability assays read luminescence as a measure of living cells.)
A short description of test [4]: HUVEC growth inhibition – cell-based, human, primary screen (AID 575;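 active = viability at or below 30% in both replicate assays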;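 note: 100% = median of untreated cell wells with 0.1% DMSO on each plate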). Conditions: HUVEC proliferation, CellTiter-Glo luminescence, 72 h; at 10 µM; stronger effect = lower value.
A short description of test [5]: growth inhibitors of H69AR lung tumor, primary screen, human, duplicate replicates (AID 580;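 active = viability at or under a set limit in both replicates, limit being median viability minus 3 SD, cut at about 48% in these data, passing the limit was not always enough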;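 note: 100% = mean luminescence of untreated wells and 0% = no signal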). Conditions: H69AR lung tumor cells viability, ATP luminescence, 72 h; at 10 µM; stronger effect = lower value.
Test [6] can be described thus: reversal of MRP1-mediated doxorubicin resistance, pilot screen, H69AR cells, doxorubicin co-treatment (AID 601;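 active = viability loss from added drug above about 55%, and viability with drug at most 40%, in both replicates, limit read from the data, passing the limit was not always enough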). To be noted: CellTiter-Glo, 72 h, at 10 µM; for differential viability (reversal): stronger effect = higher value.
The nature of test [7]: 384-well plate pilot, post-Golgi transport modulator project, inhibition of yeast transport mutant growth (AID 636; in the data active = inhibition above about 31%). To be noted: absorbance 615 nm, about 18 h, stronger effect = higher value.
The nature of test [8]: growth suppression of yeast trafficking mutant, preliminary HTS, modulators of trafficking downstream of Golgi apparatus project, 1536-format plate, OD 615 nm (AID 637; in the data active = inhibition above about 30%). Conditions: yeast transport mutant growth, absorbance 615 nm, 18 h; stronger effect = higher value.
Test [9] can be described thus: OD615 S. cerevisiae growth inhibition, permissive medium, pilot counter-assay, permissive growth control for S. cerevisiae lifespan shortening project (AID 705). To be noted: OD615, 24 h, at 10 µM, stronger effect = higher value.
Test [10] is described as follows: Restrictive medium S. cerevisiae growth inhibition, OD615, pilot screen of yeast lifespan reduction project, restrictive growth control (AID 706;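 active = growth inhibition above a set limit, 3 SD over mean compound inhibition, in both replicates, cut at about 43% in these data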;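 note: modified DeaD lifespan yeast strain shifted to restrictive glucose medium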). To be noted: OD615, 48 h, at 10 µM, stronger effect = higher value.
Test [11] is described as follows: viability gain of MRP-1-high H69AR cells under doxorubicin, pilot screen, MRP-1 activator project, CellTiter-Glo, duplicate (AID 807;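 active = viability increase at or above a cutoff of the median across tested compounds plus 3 SD, cut at about 8.5% in these data, passing the limit was not always enough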;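 note: compound pretreatment 18-22 h then 72 h combined with doxorubicin; 0% = doxorubicin alone and 100% = vehicle without doxorubicin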). To be noted: H69AR viability with doxorubicin, CellTiter-Glo luminescence; at 10 µM; stronger effect = higher value.
Test [12] is described as follows: growth suppression of beta-catenin knockout HCT116, pilot screen, human colon tumor cells (AID 823;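 active = cell viability at or below a set limit in both duplicate runs, the limit being the all-compound median minus 4 SD, cut at about 23% in these data, passing the limit was not always enough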;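 note: 0% = wells killed by 20 µM Hyamine and 100% = untreated DMSO cell wells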). To be noted: CellTiter-Glo, 60 h, at 10 µM, stronger effect = lower value.
A short description of test [13]: growth suppression of PTEN-deleted HCT116, pilot screen, cell-based, HCT116 clonal line, CellTiter-Glo (AID 824;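 active = viability at or below 27.92% in each of two runs, the all-compound median minus 4 SD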;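 note: 0% = 20 µM Hyamine control and 100% = vehicle cell control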). To be noted: 60 h, at 10 µM, stronger effect = lower value.
Test [14] can be described thus: inhibitors of the yeast RAM network, pilot screen, dse1pr::URA3 reporter, 5-FOA selection (AID 869;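 active = inhibition over a set limit, the all-compound mean plus 3 SD, in both replicate runs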;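 note: 0% = DMSO wells with no growth and 100% = 10 µM 1-NA-PP1 with full growth; RAM network block rescues cells from 5-FOA so hits raise OD615 growth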). Conditions: S. cerevisiae dse1pr::URA3 5-FOA growth, OD615, 2 d; at 10 µM; stronger effect = higher value; strain carries analog-sensitive mutant Cbk1 kinase.
The nature of test [15]: RAM signaling pathway blockade in yeast – S. cerevisiae, Pdr1DBD-CYC8 efflux-inhibited sensitized strain, primary screen (AID 1298;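 active = RAM network inhibition above 8.4% in each of two replicates, 3 SD over the compound average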;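 note: 0% = DMSO untreated cells without growth and 100% = 10 µM 1-NA-PP1 full growth; higher means more yeast growth rescued from 5-FOA killing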). To be noted: S. cerevisiae cbk1-as DSE1-URA3 strain, 5-FOA growth OD615, 2 d; at 50 µM; stronger effect = higher value.
The mark [16] stands for this setting: H69AR cells + 2 uM doxorubicin, measured here: viability with 2 uM doxorubicin, stronger effect = lower value.
Where [17] appears, read: H69AR cells, compound alone cytotoxicity.

Each structure is given as a SMILES string. Records with an inconclusive call do not appear. Calls of active or inactive are those of the source.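 Rule for the calls, unless noted: active = growth inhibition above 25% in both replicates, a cutoff set 3 SD above the mean; inconclusive = above 25% in only one replicate; inactive = the rest.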

Sequence of Receptor tyrosine-protein kinase erbB-2 (Homo sapiens) (P04626 whole entry, looked up): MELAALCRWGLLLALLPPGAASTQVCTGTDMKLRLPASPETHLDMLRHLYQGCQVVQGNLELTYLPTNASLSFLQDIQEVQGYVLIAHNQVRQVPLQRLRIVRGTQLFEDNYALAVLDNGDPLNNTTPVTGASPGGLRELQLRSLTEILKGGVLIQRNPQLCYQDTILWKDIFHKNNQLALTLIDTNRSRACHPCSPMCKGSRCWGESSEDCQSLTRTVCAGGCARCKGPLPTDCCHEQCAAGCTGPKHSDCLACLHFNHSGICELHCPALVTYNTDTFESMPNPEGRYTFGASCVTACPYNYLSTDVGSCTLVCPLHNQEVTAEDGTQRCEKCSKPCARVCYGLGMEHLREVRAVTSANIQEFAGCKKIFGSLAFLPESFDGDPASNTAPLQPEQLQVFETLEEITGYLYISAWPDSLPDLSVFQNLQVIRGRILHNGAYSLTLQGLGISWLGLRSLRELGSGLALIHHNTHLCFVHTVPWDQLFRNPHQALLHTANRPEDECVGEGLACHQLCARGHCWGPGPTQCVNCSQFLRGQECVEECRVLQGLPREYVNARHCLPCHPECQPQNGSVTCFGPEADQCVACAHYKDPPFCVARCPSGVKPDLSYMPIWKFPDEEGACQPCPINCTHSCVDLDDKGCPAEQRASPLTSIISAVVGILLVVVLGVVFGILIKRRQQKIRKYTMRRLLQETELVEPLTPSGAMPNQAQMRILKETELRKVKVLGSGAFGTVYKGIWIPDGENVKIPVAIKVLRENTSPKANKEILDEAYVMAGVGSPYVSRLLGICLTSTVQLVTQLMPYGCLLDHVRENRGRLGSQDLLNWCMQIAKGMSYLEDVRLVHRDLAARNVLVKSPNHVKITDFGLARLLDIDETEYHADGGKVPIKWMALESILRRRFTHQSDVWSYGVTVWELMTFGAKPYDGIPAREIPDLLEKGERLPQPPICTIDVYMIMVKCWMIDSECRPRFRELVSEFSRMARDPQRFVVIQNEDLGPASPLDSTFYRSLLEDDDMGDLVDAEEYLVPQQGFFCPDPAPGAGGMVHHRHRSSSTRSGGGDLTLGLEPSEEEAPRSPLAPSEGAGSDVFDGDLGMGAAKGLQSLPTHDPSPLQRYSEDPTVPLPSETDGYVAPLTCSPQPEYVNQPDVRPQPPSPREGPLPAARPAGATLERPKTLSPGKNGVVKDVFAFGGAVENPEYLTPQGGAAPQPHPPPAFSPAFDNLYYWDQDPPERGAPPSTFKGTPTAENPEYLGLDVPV

For `COc1ccc(OC)c2[nH]c(=O)c(CCNC(=O)C(C)C)cc12`, the viability (usually a read-out of living cells in per cent, often relative to untreated cells) in test [1] was 109%; in [3], 109% (inactive); in [4], 83.2% (inactive); in test [5] it was 88.6% (inactive); in [6] (setting [16]), 90.5%; in test [6] (setting [17]), 88.6%. The viability in test [12] is 108% (inactive); in test [13], 103% (inactive). Also, the Her2 level in test [2] was 118% (inactive). The differential viability (reversal) in test [6] (H69AR cells + 2 uM doxorubicin) is -1.89% (inactive). The figures for the inhibition in test [7], in [8] and in [14] were -3.33% (inactive), 1.83% (inactive) and 0.005% (inactive), respectively. Also, the results for the growth inhibition in [9] and in test [10] were -3.17% (inactive) and -5.05% (inactive), respectively. Further, in test [11], the viability increase was -0.71% (inactive). In test [15], the RAM network inhibition was 1.31% (inactive).

In the case of `CCN(CC)c1ccc(NC(=O)CN2C(=O)CC(C)(C)S(=O)(=O)c3ccccc32)c(C)c1`, the viability in [1] is 102%; in test [3], 102% (inactive); in test [4], 102% (inactive); in test [5], 84.8% (inactive); in [6] (setting [16]), 92.4%; in test [6] (setting [17]), 84.8%. The viability in test [12] was 63.6% (inactive); in [13], 78.1% (inactive). In addition, the Her2 level in [2] was 111% (inactive). Further, the differential viability (reversal) in [6] (H69AR cells + 2 uM doxorubicin) was -7.56% (inactive). In addition, the inhibition – broadly, the change of the read-out against control, counted positive when it falls – is -4.8% (inactive) in test [7], 0.83% (inactive) in test [8] and 1.72% (inactive) in test [14]. The growth inhibition is -6.69% (inactive) in test [9] and -16.1% (inactive) in [10]. Moreover, in test [11], the viability increase is -4.31% (inactive). For the same molecule, in test [15], the RAM network inhibition is 3.26% (inactive).

Turning to `CCN1CCN(C(=O)C2CC(c3ccc(F)cc3)=NO2)CC1` (stereo not given), the viability is 91.5% in [1]; 91.5% (inactive) in test [3]; 103% (inactive) in test [4]; 99.1% (inactive) in test [5]; 75.1% in test [6] (setting [16]); 99.1% in test [6] (setting [17]). The viability in test [12] was 95.2% (inactive); in test [13], 102% (inactive). Further, the Her2 level in test [2] was 105% (inactive). Further, the differential viability (reversal) in test [6] (H69AR cells + 2 uM doxorubicin) is 24.1% (inactive). Moreover, the figures for the inhibition in test [7], in test [8] and in test [14] were -4.1% (inactive), -6.67% (inactive) and 0.095% (inactive), respectively. Moreover, the growth inhibition in test [9] was -3.54% (inactive); in test [10], 3.61% (inactive). Also, the viability increase in test [11] is 0.82% (inactive). The RAM network inhibition in test [15] is 2.03% (inactive).

As to `O=C1c2ccccc2C(=O)N1C/C=C/CN1C(=O)c2ccccc2C1=O`, the viability is 85% in [1]; 85% (inactive) in test [3]; 86.5% (inactive) in test [4]; 82.8% (inactive) in test [5]; 92.3% in test [6] (setting [16]); 82.8% in test [6] (setting [17]). For the same molecule, the results for the viability in test [12] and in [13] were 90.3% (inactive) and 102% (inactive), respectively. Moreover, the Her2 level in [2] is 91.5% (inactive). Further, the differential viability (reversal) in [6] (H69AR cells + 2 uM doxorubicin) was -9.46% (inactive). The values for the inhibition in test [7], in [8] and in test [14] were -3.46% (inactive), -0.33% (inactive) and 3.1% (inactive), respectively. Moreover, the growth inhibition in test [9] is 2.25% (inactive); in test [10], -1.58% (inactive). Further, the viability increase in test [11] is -1.04% (inactive). In [15], the RAM network inhibition is 4.65% (inactive).

For `Cc1ccnc2c(N3C(=O)C4C5C=CC(C5)C4(C)C3=O)cccc12` (stereo not given), the viability in test [1] was 98%; in [3] it was 98% (inactive); in test [4], 105% (inactive); in test [5], 92.9% (inactive); in test [6] (setting [16]), 91.4%; in test [6] (setting [17]) it was 92.9%. The viability in [12] is 93.3% (inactive); in test [13], 95.5% (inactive). In [2], the Her2 level was 102% (inactive). Besides, in test [6] (H69AR cells + 2 uM doxorubicin), the differential viability (reversal) was 1.47% (inactive). The inhibition in test [7] was -3.47% (inactive); in [8], -5.5% (inactive); in test [14], 1.86% (inactive). Moreover, the growth inhibition in test [9] is -20.2% (inactive); in [10], -11.7% (inactive). The viability increase in test [11] was -0.94% (inactive). In [15], the RAM network inhibition was -1.63% (inactive).
